Values joined by “and” are separate entries in the source; they are usually repeats but may differ in a detail not shown here. Identical values can stand only once. Among all 5,500 compounds or so, about 2,000 (36%) were called active. About 18% were inconclusive and are not listed. Cut-off read from the data, not from the text of the source: active = normalized growth mostly below about 0.91 (no sharp cut-off); inconclusive = no clear call, values can overlap the other calls; inactive = mostly above about 0.92. Some of the results follow.
Test: chemical genetic growth profiling, strain panel (AID 1159580);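 note: tested at 20 µM; growth read once vehicle control cultures reached saturation at 30 °C; 1 = growth at the plate median or of vehicle wells; lower values mean less growth of the strain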
Conditions: S. cerevisiae deletion strains, growth OD

Measured: normalized growth

Cc1cc(=O)oc2cc(O)c(O)cc12
inactive: locus YAL021C, strain ccr4, hits give low values 1.01 | locus YAL026C, strain drs2, hits give low values 0.996 | locus YAL030W, strain snc1, hits give low values 1 | locus YBL061C, strain skt5, hits give low values 0.999 | locus YBR009C, strain hhf1, hits give low values 0.963 | locus YBR021W, strain FUR4, hits give low values 1.02 | locus YBR023C, strain chs3, hits give low values 0.998 | locus YBR171W, strain sec66, hits give low values 0.987 | locus YBR229C, strain ROT2, hits give low values 1 | locus YBR231C, strain swc5, hits give low values 0.995 | locus YBR279W, strain paf1, hits give low values 0.987 | locus YCL011C, strain gbp2, hits give low values 0.994 | locus YCL016C, strain dcc1, hits give low values 1 | locus YCL029C, strain bik1, hits give low values 0.974 | locus YCL061C, strain MRC1, hits give low values 0.989 | locus YCL069W, strain vba3, hits give low values 0.99 | locus YCR088W, strain abp1, hits give low values 1 | locus YDL005C, strain med2, hits give low values 0.98 | locus YDL035C, strain GPR1, hits give low values 0.973 | locus YDL040C, strain nat1, hits give low values 0.983 | locus YDL074C, strain BRE1, hits give low values 0.976 | locus YDL101C, strain DUN1, hits give low values 0.958 | locus YDL134C, strain PPH21, hits give low values 0.955 | locus YDL185W, strain tfp1, hits give low values 0.979 | locus YDL192W, strain arf1, hits give low values 0.961 | locus YDR001C, strain nth1, hits give low values 0.998 | locus YDR069C, strain doa4, hits give low values 0.994 | locus YDR101C, strain arx1, hits give low values 0.973 | locus YDR137W, strain rgp1, hits give low values 0.964 | locus YDR159W, strain sac3, hits give low values 0.997 | locus YDR162C, strain NBP2, hits give low values 0.985 | locus YDR195W, strain ref2 1.05 | locus YDR297W, strain sur2, hits give low values 0.995 | locus YDR318W, strain mcm21, hits give low values 0.966 | locus YDR334W, strain swr1, hits give low values 0.99 | locus YDR335W, strain msn5, hits give low values 0.994 | locus YDR388W, hits give low values 0.99 | locus YDR392W, strain spt3, hits give low values 0.91 | locus YDR502C, strain sam2, hits give low values 0.974 | locus YEL003W, strain gim4, hits give low values 0.981 | locus YEL037C, strain rad23, hits give low values 0.991 | locus YEL061C, strain CIN8 (second series), hits give low values 0.988 | locus YEL061C, strain CIN8, hits give low values 0.999 | locus YER015W, strain faa2, hits give low values 0.998 | locus YER016W, strain bim1, hits give low values 0.995 | locus YER110C, hits give low values 0.973 | locus YER111C, strain swi4, hits give low values 1.01 | locus YER155C, strain BEM2, hits give low values 1.01 | locus YER167W, strain BCK2, hits give low values 1.02 | locus YFR010W, strain ubp6, hits give low values 0.997 | locus YGL078C, strain dbp3, hits give low values 0.959 | locus YGL086W, strain mad1, hits give low values 0.993 | locus YGL167C, strain pmr1, hits give low values 0.99 | locus YGL173C, strain kem1, hits give low values 0.978 | locus YGL227W, strain vid30, hits give low values 1 | locus YGL240W, strain doc1, hits give low values 0.952 | locus YGL248W, strain PDE1, hits give low values 0.98 | locus YGL253W, strain hxk2, hits give low values 1 | locus YGR078C, strain PAC10, hits give low values 0.983 | locus YGR135W, strain pre9, hits give low values 0.957 | locus YGR229C, strain SMI1, hits give low values 0.974 | locus YGR252W, strain gcn5, hits give low values 0.79 | locus YHR013C, strain ard1, hits give low values 0.985 | locus YHR027C, strain rpn1, hits give low values 1 | locus YHR030C, strain SLT2, hits give low values 1.01 and 0.905 | locus YHR079C, strain IRE1 (second series), hits give low values 1.01 | locus YHR079C, strain IRE1, hits give low values 0.901 | locus YHR094C, strain hxt1, hits give low values 1.02 | locus YHR129C, strain ARP1, hits give low values 0.999 | locus YHR142W, strain chs7, hits give low values 0.958 | locus YHR200W, strain rpn10, hits give low values 0.972 | locus YIL066C, strain RNR3, hits give low values 1 | locus YIL073C, strain SPO22, hits give low values 1 | locus YIL125W, strain kgd1, hits give low values 1.01 | locus YIR030C, strain dcg1, hits give low values 0.99 | locus YJL092W, strain hpr5, hits give low values 0.993 | locus YJL095W, strain BCK1 (second series), hits give low values 0.998 | locus YJL095W, strain BCK1, hits give low values 0.932 and 0.924 | locus YJL115W, strain asf1, hits give low values 0.994 | locus YJL129C, strain trk1, hits give low values 1.05 | locus YJL134W, strain LCB3, hits give low values 1.01 | locus YJL154C, strain vps35, hits give low values 1.01 | locus YJL164C, strain tpk1, hits give low values 0.973 | locus YJL166W, strain qcr8, hits give low values 0.995 | locus YJL168C, strain set2, hits give low values 1 | locus YJL187C, strain SWE1 (second series), hits give low values 0.991 | locus YJL187C, strain SWE1, hits give low values 0.999
active: locus YER155C, strain BEM2 (second series), hits give low values 0.787
